Measurements published in PubChem BioAssay AID1671448 (Corson Lab, School of Medicine, Indiana University, 2021).
Screen size: about 20,000 compounds; about 660 (3.3%) were called active. The sample holds actives, similar compounds and a random draw of the others, so the mix is not that of the screen.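 Rule for the calls: active = enzyme reaction rate more than 3 SD below the solvent-only control wells on the same plate; inactive = the rest.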

Target: Ferrochelatase, mitochondrial (Homo sapiens) (UniProt P22830)
Sequence (P22830 whole entry, looked up): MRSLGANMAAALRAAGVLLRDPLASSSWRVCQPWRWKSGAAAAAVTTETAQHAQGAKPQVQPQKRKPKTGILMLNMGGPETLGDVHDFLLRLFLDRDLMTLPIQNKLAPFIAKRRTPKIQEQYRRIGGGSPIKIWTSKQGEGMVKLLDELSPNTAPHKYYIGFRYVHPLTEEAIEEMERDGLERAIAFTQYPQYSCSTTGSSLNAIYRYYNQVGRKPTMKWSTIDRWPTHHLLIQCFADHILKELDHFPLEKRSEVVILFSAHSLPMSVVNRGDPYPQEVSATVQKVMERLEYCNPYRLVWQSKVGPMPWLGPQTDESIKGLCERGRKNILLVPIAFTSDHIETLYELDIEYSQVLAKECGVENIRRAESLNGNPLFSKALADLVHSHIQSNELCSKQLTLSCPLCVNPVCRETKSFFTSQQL
Experiment: inhibitors of human ferrochelatase, primary screen, biochemical, purified FECH, Ni-mesoporphyrin absorbance (AID 1671448)
Conditions: Ni-mesoporphyrin absorbance 550 nm, screened at 10 µM (by protocol)

SMILES	outcome
CCc1nc(C)sc1CNC(=O)[C@H](N)CC(C)C	inactive
CCN(CC)Cc1cnc2c(C(=O)N3CCC(Cn4cccn4)CC3)cnn2c1	active
CCN(CC)c1nc(Nc2ccc(C)cc2)c2cnn(-c3ccccc3)c2n1	inactive
O=C1CN(S(=O)(=O)c2cc(C(=O)N3CCCC3)cs2)c2ccccc2N1	inactive
COc1ccc(N2C(=O)CCS2(=O)=O)cc1S(=O)(=O)Nc1cc(Cl)ccc1C	inactive
COc1cccc2c1OCCCN(C(=O)[C@@H]1Cc3ccccc3N1)C2	inactive
CNS(=O)(=O)c1ccc(C2NCCc3[nH]cnc32)cc1 (stereo unspecified)	inactive
COc1ccccc1NCc1nc2nc(C(C)C)cc(=O)n2[nH]1	active
CCOC(=O)Cn1c(=O)n(-c2ccc(C)c(C)c2)c2nc(-c3cccc(F)c3F)nc(C(N)=O)c21	inactive
O=S(=O)(NCCn1c(-c2ccccc2)nc2cccnc21)c1ccc(C2CCCCC2)cc1	inactive
Cc1ccc(CSc2ncc(Cl)c(C(=O)Nc3ccc(S(N)(=O)=O)cc3)n2)cc1	inactive
O=C1CN(Cc2c(F)cccc2Cl)S(=O)(=O)c2ccccc2N1Cc1ccccc1	inactive
O=C(CSc1nc(-c2ccco2)nc2cc(=O)[nH]n12)NCCCc1ccccc1	inactive
O=C(c1csc(S(=O)(=O)NCc2ccc(F)cc2)c1)N1CCCC1	inactive
CCOc1cc(-c2c(-c3ccccc3)ncn2Cc2c(C)n[nH]c2C)ccc1OC	inactive
O=C(Nc1ccccc1)c1cc2n(n1)CCN(Cc1cnc[nH]1)C2	inactive
COc1ccccc1C(=O)Nc1cc(C)nn1-c1ncnc2c1cnn2-c1ccc(C)cc1C	inactive
COCCN1CCCC(O)(CN2CCN(c3nc4ccccc4o3)CC2)C1=O (stereo unspecified)	inactive
CCN(CC)CCNc1nc(Nc2cccc(C)c2)c2cnn(-c3ccccc3)c2n1	inactive
COc1ccc(N2CCCS2(=O)=O)cc1NC(=O)COc1ccc(C)cc1	inactive
Cc1ccc(C2=CC(c3ccc(C)cc3)n3nc(NC(=O)c4ccco4)nc3N2)cc1 (stereo unspecified)	active
CCOC(=O)Cn1c(=O)n(-c2ccc(C)c(C)c2)c2nc(-c3ccccc3C)nc(C(N)=O)c21	inactive

SMILES	outcome
Cc1ccc(C(=O)Nc2nc3n(n2)C(c2ccccc2)C=C(c2ccc(Cl)cc2)N3)cc1 (stereo unspecified)	inactive
Cc1ccc(-c2ccnc(NCc3cnn4ccccc34)n2)c(C)n1	inactive
Cn1c(=O)n(Cc2ccc(F)cc2Cl)c(=O)c2cnc(-c3cccnc3)nc21	inactive
Cc1cc(Sc2ccc(NC(=O)Nc3ccc(F)c(Cl)c3)cc2)n2ncnc2n1	inactive
Cc1cc(C)c(CN2CCN(Cc3ccccc3Cl)S2(=O)=O)c(C)c1	inactive
CCOc1ccc(-c2nc(Cn3c(=O)c4cnc(-c5ccc(OC)cc5)nc4n(C)c3=O)c(C)o2)cc1	inactive
O=C1NC(c2cccnc2)(C2CCNCC2)C(=O)N1Cc1ccccc1F (stereo unspecified)	inactive
CCc1ccc(NC(=O)CN2CCN(Cc3cccc(C)c3)S2(=O)=O)cc1	active
O=C(CCn1nnc2ccccc21)N1CCCC(c2ccn[nH]2)C1 (stereo unspecified)	inactive
CCOC(=O)c1cccc(Nc2cc(-c3ccc(C)cc3)nc(C)n2)c1	inactive
CN(CCC1CCCCO1)C(=O)c1ccc(CSc2ncn[nH]2)o1 (stereo unspecified)	inactive
O=C(Nc1nc2n(n1)C(c1ccccc1)C=C(c1ccc(Cl)cc1)N2)c1ccc(F)cc1 (stereo unspecified)	inactive
O=C(O)CC1CNCCN(C(=O)c2cccc(Oc3ccccc3)c2)C1 (stereo unspecified)	inactive
CCc1cc(Sc2ccc(NC(=O)Cc3cccs3)cc2)n2ncnc2n1	inactive
O=C(CN1CCCN(Cc2cccc(F)c2)S1(=O)=O)Nc1ccc(Br)cc1	inactive
Cc1cccc(Cn2c(=O)c3cnc(-c4ccncc4)nc3n(C)c2=O)c1	inactive
Cc1cc(C)n(CCNC(=O)c2cc(-c3ccccc3)n[nH]2)c(=O)n1	inactive
Cc1ccccc1CN1CCN(CC(=O)Nc2cccc(Cl)c2C)S1(=O)=O	active
C=CC[C@@H]1CC=C[C@@H](C)N1C(=O)Cc1c(C)nc(C)[nH]c1=O	inactive
Cc1nc2nc(-c3ccccc3)nn2c(Sc2ccccc2NC(=O)c2ccc(Cl)cc2)c1C	inactive
Cc1cc2cc(C(=O)NCCSCc3nc[nH]c3C)ccc2o1	inactive
O=C(NC(Cn1cccn1)c1ccccc1)c1cc2n(n1)CCNC2 (stereo unspecified)	inactive

SMILES	outcome
Cc1nnc(SCC(=O)N2CCC(C(O)C(C)C)CC2)s1 (stereo unspecified)	inactive
CCC(C)N(Cc1ccsc1)C(=O)c1cn2c(n1)CNCC2 (stereo unspecified)	inactive
CCc1c(C)nc2ncnn2c1Sc1ccc(NC(=O)Nc2cccc(C)c2C)cc1	inactive
Cc1ccc(C)c(N2C(=O)N(Cc3cc(F)cc(F)c3)c3ccccc3S2(=O)=O)c1	active
COc1ccc(C(=O)N(Cc2nc3nc(C)cc(C)n3n2)c2ccc(F)cc2)cc1	inactive
O=C(Nc1nc2n(n1)C(c1c(F)cccc1Cl)C=C(c1ccccc1)N2)c1ccc(F)cc1 (stereo unspecified)	inactive
CCCc1c(C)nc2ncnn2c1Sc1ccc(NS(=O)(=O)c2cc(C)cc(C)c2C)cc1	inactive
C=CCOc1c(Cl)cc(C(=O)NCCc2cnc[nH]2)cc1Cl	inactive
Cc1ccc(-n2c(=O)n(C)c3c(C(N)=O)nc(-c4ccc(Cl)cc4)nc32)cc1C	inactive
O=C(Nc1nc2n(n1)C(c1ccc(Cl)cc1)C=C(c1ccc(Cl)cc1)N2)c1ccccc1 (stereo unspecified)	inactive
Cc1ccc(C2=CC(c3c(F)cccc3Cl)n3nc(NC(=O)c4ccco4)nc3N2)cc1 (stereo unspecified)	inactive
Cc1ccc(Cn2c(CCNC(=O)Nc3cc(C)ccc3C)nc3cccnc32)cc1	inactive
COc1ccc(NC2=NC(C(=O)Nc3cc(OC)ccc3OC)CC(=O)N2)cc1 (stereo unspecified)	inactive
O=C(O)CSc1nnc(C2CCCNC2)n1-c1cccc(Cl)c1 (stereo unspecified)	inactive
CCn1c(=O)n(-c2ccc(C)c(C)c2)c2nc(-c3ccc(F)cc3F)nc(C(N)=O)c21	inactive
NC(=O)c1cccc(CC2CCN(C(=O)CCc3cn4ccccc4n3)C2)c1 (stereo unspecified)	inactive
CCOc1ccc(N(Cc2nc3nc(C)cc(C)n3n2)C(=O)c2ccco2)cc1	inactive
CCCc1c(C)nc2ncnn2c1Sc1ccc(NC(=O)C(C)(C)C)cc1	active
CC(C)(C)CNC(=O)c1[nH]cnc1C(=O)NCC1CC1	inactive
COc1ccc(OC)c(Nc2nc(N(C)C)nc3c2cnn3-c2ccccc2)c1	inactive
COc1ccccc1CNc1nc2nc(CNc3ccc(F)cc3)cc(=O)n2[nH]1	inactive
CCCC(=O)NC1CC(=O)N(c2ccc(OCC)cc2)C1 (stereo unspecified)	inactive
